Test results as given in PubChem BioAssay (Tox21).
Where “and” joins values, the source holds several entries; their conditions need not be identical. Equal entries are not always repeated. Results filed as inconclusive are left out. Entries that show only a call come without a potency. The source holds several records for some structures; these can differ, active in one and inactive in another. Calls of active or inactive are those of the source. Unless noted, calls come from the whole dose curve.

Assay: qHTS assay for small molecule agonists of the antioxidant response element (ARE) signaling pathway - cell viability counter screen (AID 743203); note: nearly all actives have a fitted effect of over 55% in size
Conditions: ARE-bla HepG2 viability, CellTiter-Glo luminescence, 16 h; series mostly up to 73.3 µM; viability change, negative = cytotoxic: at the top concentration
Method in brief: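 Measured in the same wells as the beta-lactamase ARE reporter, this read-out is CellTiter-Glo luminescence from HepG2 ARE-bla cells given compounds for 16 hrs.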
Potency is the fitted concentration of half-maximal effect.

SMILES	Potency	viability change, negative = cytotoxic
c1ccc(NNc2ccccc2)cc1	inactive	
Cc1cc(C)cc(C)c1	inactive	
c1cc(OCC2CO2)ccc1Cc1ccc(OCC2CO2)cc1 (configuration not stated)	inactive	
COc1ccc(C(CN(C)C)C2(O)CCCCC2)cc1 (configuration not stated)	inactive	
CN(C)c1ccc(C(=O)c2ccc(N(C)C)cc2)cc1		6.63% (inactive)
Nc1ccncc1	inactive	
CCOc1cc(C=O)ccc1O	inactive	
CCCCCCCCC(=O)NCc1ccc(O)c(OC)c1	inactive	
CC(C)c1ccc(CO)cc1	inactive	
CCOC(=S)S	inactive	
N#CCCCl	inactive	
O=C(O)C(F)(F)C(F)(F)C(F)(F)C(F)(F)C(F)(F)C(F)(F)C(F)(F)F	inactive	
NNC(=S)NN	inactive	
CCc1cccc(CC)c1N(COC)C(=O)CCl		-0.107% (inactive)
Nc1ccc(Cl)cc1N	inactive and 6.11 µM (active)	
CC(C)N(C(=O)SCC(Cl)=C(Cl)Cl)C(C)C	inactive	
CCOCN(C(=O)CCl)c1c(C)cccc1CC	14.5 µM (active) and 21.7 µM (active)	
CCCCOCCOP(=O)(OCCOCCCC)OCCOCCCC	inactive	

SMILES	Potency	viability change, negative = cytotoxic
C=CCc1ccc2c(c1)OCO2	inactive	
S=C1NCCN1	inactive	
Oc1cc(Cl)ccc1Oc1ccc(Cl)cc1Cl	27.9 µM (active)	
C1=Cc2cccc3cccc1c23	inactive	
C#CCOS(=O)OC1CCCCC1Oc1ccc(C(C)(C)C)cc1 (configuration not stated)	inactive	
Nc1ccc(-c2ccccc2)cc1	inactive	
CCC(C)c1ccc(O)cc1 (configuration not stated)	inactive	
Nc1ccc(-c2ccc(N)c(N)c2)cc1N	inactive	
O=C1C=CC(=O)C=C1	inactive	
O=Cc1ccco1	inactive	
C=CC(=O)OCCO	inactive	
Cc1ccc(N)c(N)c1	inactive	
O=C(CCl)c1ccccc1	inactive	
C[C@]12CCC(=O)C[C@@H]1CC[C@@H]1[C@@H]2CC[C@]2(C)[C@@H](O)CC[C@@H]12		0.0467% (inactive)
CCC(C)(c1ccc(O)cc1)c1ccc(O)cc1		-24.5% (inactive)
N#Cc1cc(Br)c(O)c(Br)c1		-17.4% (inactive)
N[C@@H](Cc1ccc(N(CCCl)CCCl)cc1)C(=O)O	inactive	
CC(C)=CC1C(C(=O)OCc2coc(Cc3ccccc3)c2)C1(C)C (configuration not stated)	inactive	

Assay: qHTS assay for small molecule activators of the heat shock response signaling pathway - cell viability counter screen (AID 743209; active = well fitted cell-killing curve with a large enough effect in the repeat runs; note: nearly all actives have a fitted effect of over 50% in size)
Conditions: HSE-bla HeLa viability, CellTiter-Glo luminescence, 5 h; series mostly up to 62.6 µM; activity change, negative = cytotoxicity: at the top concentration
Method in brief: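 Same-well multiplex: after 2.5 h room-temperature incubation with LiveBLAzer B/G substrate and fluorescence reading, CellTiter-Glo reagent was added to HSE-bla HeLa cells that had received compound for 5 h at 37 C; luminescence read after 30 min.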

SMILES	Potency	activity change, negative = cytotoxicity
c1ccc(NNc2ccccc2)cc1	inactive	
Cc1cc(C)cc(C)c1		2.56% [at 81.1 µM] (inactive)
c1cc(OCC2CO2)ccc1Cc1ccc(OCC2CO2)cc1 (configuration not stated)	inactive	
CC(C)(c1cc(Cl)c(O)c(Cl)c1)c1cc(Cl)c(O)c(Cl)c1		-20.5% (inactive)
COc1ccc(C(CN(C)C)C2(O)CCCCC2)cc1 (configuration not stated)	inactive	
CN(C)c1ccc(C(=O)c2ccc(N(C)C)cc2)cc1	inactive	
Nc1ccncc1	inactive	
CCOc1cc(C=O)ccc1O	inactive	
CCCCCCCCC(=O)NCc1ccc(O)c(OC)c1	inactive	
CC(C)c1ccc(CO)cc1	inactive	
CCOC(=S)S	17.4 µM (active)	
Oc1c(Cl)c(Cl)c(Cl)c(Cl)c1Cl		3.74% (inactive)
N#CCCCl	inactive	
O=C(O)C(F)(F)C(F)(F)C(F)(F)C(F)(F)C(F)(F)C(F)(F)C(F)(F)F		13.8% (inactive)
NNC(=S)NN		-10.6% (inactive)
CCc1cccc(CC)c1N(COC)C(=O)CCl	inactive	
Nc1ccc(Cl)cc1N	inactive	
CC(C)N(C(=O)SCC(Cl)=C(Cl)Cl)C(C)C		3.83% (inactive)
CCCCOCCOP(=O)(OCCOCCCC)OCCOCCCC	inactive	

SMILES	Potency	activity change, negative = cytotoxicity
C=CCc1ccc2c(c1)OCO2	inactive	
S=C1NCCN1	inactive	
Oc1cc(Cl)ccc1Oc1ccc(Cl)cc1Cl	30.7 µM (active) and 29.8 µM (active)	
C1=Cc2cccc3cccc1c23	inactive	
C#CCOS(=O)OC1CCCCC1Oc1ccc(C(C)(C)C)cc1 (configuration not stated)	inactive	
Nc1ccc(-c2ccccc2)cc1	inactive	
CCC(C)c1ccc(O)cc1 (configuration not stated)	inactive	
Nc1ccc(-c2ccc(N)c(N)c2)cc1N	inactive	
O=C1C=CC(=O)C=C1	inactive	
O=Cc1ccco1	inactive	
C=CC(=O)OCCO	inactive	
Cc1ccc(N)c(N)c1	inactive	
O=C(CCl)c1ccccc1	inactive and 24.5 µM (active)	
C[C@]12CCC(=O)C[C@@H]1CC[C@@H]1[C@@H]2CC[C@]2(C)[C@@H](O)CC[C@@H]12		-5.22% (inactive)
CCC(C)(c1ccc(O)cc1)c1ccc(O)cc1	inactive	
N#Cc1cc(Br)c(O)c(Br)c1		-3.03% (inactive)
N[C@@H](Cc1ccc(N(CCCl)CCCl)cc1)C(=O)O		-16.9% (inactive)
CC(C)=CC1C(C(=O)OCc2coc(Cc3ccccc3)c2)C1(C)C (configuration not stated)	inactive	

Assay: qHTS assay for small molecule activators of the heat shock response signaling pathway (AID 743210; active = well fitted activation curve with a large enough effect in the signal ratio in the repeat runs, with a control signal flat, not every such curve was filed as active; the % refers to the signal ratio;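 for activation: HeLa cells with beta-lactamase reporter driven by heat shock elements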)
Conditions: HeLa HSE-bla reporter, beta-lactamase ratio, 5 h; series mostly up to 62.6 µM; activation: at the top concentration
Method in brief: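 Beta-lactamase reporter read-out: FRET substrate fluorescence after 2.5 h at RT, following 5 h compound treatment at 37 C of HeLa cells carrying HSE-driven bla reporter; quantitative HTS format.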

SMILES	Potency	activation
Cc1cc(C)cc(C)c1	inactive	
COc1ccc(C(CN(C)C)C2(O)CCCCC2)cc1 (configuration not stated)	inactive	
CN(C)c1ccc(C(=O)c2ccc(N(C)C)cc2)cc1		-0.413% (inactive)
CC(C)c1ccc(CO)cc1	inactive	
CCOC(=S)S	2.24 µM (active)	
Oc1c(Cl)c(Cl)c(Cl)c(Cl)c1Cl		0.0276% (inactive)
N#CCCCl	inactive	
CC(C)N(C(=O)SCC(Cl)=C(Cl)Cl)C(C)C		0.629% (inactive)
CCCCOCCOP(=O)(OCCOCCCC)OCCOCCCC	inactive	
C=CCc1ccc2c(c1)OCO2	inactive	
S=C1NCCN1	inactive	
C1=Cc2cccc3cccc1c23	inactive	
C#CCOS(=O)OC1CCCCC1Oc1ccc(C(C)(C)C)cc1 (configuration not stated)		6.32% (inactive)
CCC(C)c1ccc(O)cc1 (configuration not stated)	inactive	
O=C1C=CC(=O)C=C1	inactive	
O=Cc1ccco1	inactive	
C=CC(=O)OCCO	inactive	
C[C@]12CCC(=O)C[C@@H]1CC[C@@H]1[C@@H]2CC[C@]2(C)[C@@H](O)CC[C@@H]12		-0.536% (inactive)
N[C@@H](Cc1ccc(N(CCCl)CCCl)cc1)C(=O)O	inactive	
